Our source for the fold shift values is PubChem BioAssay AID743466 (Vanderbilt Specialized Chemistry Center, 2014).

In this test the target is Metabotropic glutamate receptor 4 (Homo sapiens) (UniProt Q14833). Kind of test: agonist response potentiation at mGlu4 receptor – cell-based, GIRK thallium flux, mechanism study for group III mGlu PAM project, late-stage follow-up (AID 743466). As to conditions: mGlu4/GIRK cells, glutamate CRC fold shift, at 10 µM, stronger effect = higher value.
Sequence of Metabotropic glutamate receptor 4 (Homo sapiens) (Q14833 whole entry, looked up): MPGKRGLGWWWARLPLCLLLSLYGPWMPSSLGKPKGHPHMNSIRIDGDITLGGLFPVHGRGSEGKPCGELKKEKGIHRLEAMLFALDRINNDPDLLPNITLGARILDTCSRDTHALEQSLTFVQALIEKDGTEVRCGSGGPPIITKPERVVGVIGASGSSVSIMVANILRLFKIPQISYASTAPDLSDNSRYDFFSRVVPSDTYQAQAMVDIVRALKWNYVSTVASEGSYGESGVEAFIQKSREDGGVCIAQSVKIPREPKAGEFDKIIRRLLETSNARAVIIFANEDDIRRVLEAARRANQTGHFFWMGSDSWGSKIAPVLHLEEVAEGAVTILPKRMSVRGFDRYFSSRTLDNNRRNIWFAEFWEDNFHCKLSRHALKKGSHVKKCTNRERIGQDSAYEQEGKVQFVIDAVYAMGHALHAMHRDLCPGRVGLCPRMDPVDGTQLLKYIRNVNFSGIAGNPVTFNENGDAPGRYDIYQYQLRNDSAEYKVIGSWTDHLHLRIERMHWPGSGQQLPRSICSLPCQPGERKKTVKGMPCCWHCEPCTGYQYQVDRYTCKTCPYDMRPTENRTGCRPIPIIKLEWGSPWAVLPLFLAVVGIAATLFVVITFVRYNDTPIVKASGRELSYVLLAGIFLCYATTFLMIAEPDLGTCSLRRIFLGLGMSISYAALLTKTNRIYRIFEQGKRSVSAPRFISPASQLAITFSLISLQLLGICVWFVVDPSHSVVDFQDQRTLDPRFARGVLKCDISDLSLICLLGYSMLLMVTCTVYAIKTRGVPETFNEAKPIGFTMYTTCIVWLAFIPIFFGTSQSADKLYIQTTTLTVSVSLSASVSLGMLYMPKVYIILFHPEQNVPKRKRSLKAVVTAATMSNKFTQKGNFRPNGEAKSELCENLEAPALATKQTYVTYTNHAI

For the molecule `COC(=O)c1ccc(-n2c(C)cc(C(=O)CSc3ccc(NC(C)=O)cc3)c2C)cc1`, the fold shift worked out at 1.84.
